A short description of test [1]: CCTE_Shafer_MEA_dev_AB: CCTE's Alamar Blue Assay for Cytotoxicity in the Neural Network Formation Assay, Shafer Lab (AID 2284083; active = hit-call score of the fitted dose curve at least 0.9, where 1 is the maximum;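 also: resazurin reduction fluorescence as viability of cultured neurons; twelve days of exposure from plating with re-dosing on DIV 5 and 9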). Put shortly: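 Resazurin fluorescence, relative to DMSO, gauges viability after twelve days of exposure that began at plating of rat cortical neurons (1.5 x 10^5 cells/well, 48-well MEA); treatment renewed with full medium exchange on DIV 5 and 9.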

The nature of test [2]: CCTE_Shafer_MEA_dev_mutual_information_norm: CCTE's Neural Network Formation Assay for Mutual Information Normalization, Shafer Lab (AID 2284091).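 As to AC50: mutual information between electrodes summarised as area under curve across four recording days; potency is for a decrease in mutual information relative to DMSO.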 Put shortly:
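Shared information across electrodes, tracked on days 5, 7, 9 and 12 of network development and collapsed as trapezoidal area under the curve. Rat cortical cultures were treated continuously from plating, with treatment renewed at feeds on DIV 5 and 9; DMSO baseline, negative-direction fit.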

Test [3] is described as follows: CCTE_Shafer_MEA_dev_correlation_coefficient_mean: CCTE's Neural Network Formation Assay for Mean Correlation Coefficient, Shafer Lab (AID 2284093).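 As to AC50: well mean pairwise spike train correlation integrated as AUC over recording days 5 to 12; potency fitted for loss of correlation relative to DMSO vehicle wells.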 A digest of the protocol:
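Primary rat cortical neurons on PEI-coated 48-well MEA plates (16 electrodes/well) were exposed from plating day 0 through DIV12, with compound renewed at DIV5 and 9. Pairwise spike correlations were averaged per well; trapezoidal AUC across DIV5, 7, 9, 12.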

Test [4] is described as follows: UKN2_HCS_IMR90_neural_migration: University of Konstanz (UKN) Leist Lab Neural Crest Cell Migration Assay in human induced IMR90 Pluripotent Stem Cells (UKN2) (AID 2284204). To be noted: actives raise or lower the signal. A digest of the protocol: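 High-content imaging of calcein-AM and Hoechst stained cells quantifies migration into a stopper-defined gap after 24 h compound exposure. Neural crest cells from IMR90 iPSC migrated 24 h in EGF/FGF N2-S medium before dosing; DMSO baseline.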

Test [5] is described as follows: IUF_NPC1b_proliferation_BrdU_72hr: Leibniz Research Institute for Environmental Medicine (IUF) 72-hour Neural Progenitor Cell Bromodeoxyuridine (BrdU) Proliferation Assay (NPC1b) (AID 2284207). Put shortly: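 Human fetal cortex-derived (GW 16-19) neural progenitor spheres, 0.25-0.35 mm, one per well in EGF/FGF proliferation medium, exposed to compound for 72 h at 37C, pH 7.2-7.6. BrdU incorporation over the final 16 h read by luminescence ELISA, relative to DMSO.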

A short description of test [6]: IUF_NPC1a_proliferation_area_72hr: Leibniz Research Institute for Environmental Medicine (IUF) 72-hour Neural Progenitor Cell Proliferation Area Assay (NPC1a) (AID 2284208). Put shortly: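 Spheres of 0.3 mm are plated singly in growth-factor medium and exposed from day 0. After three days at 37C and 5% CO2, sphere area is measured by phase contrast imaging, with activity referenced to DMSO.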

Test [7] in a line: IUF_NPC1_viability_72hr: Viability Assessment at 72 hours in the Leibniz Research Institute for Environmental Medicine (IUF) Neural Progenitor Cell Proliferation Assay (NPC1) (AID 2284209). Put shortly: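 Viability was measured by resazurin-to-resorufin fluorescence (alamar blue) after 72 h of continuous exposure without compound renewal. Each well held one hNPC sphere (gestational week 16-19 fetal cortex, 0.25-0.35 mm) cultured in EGF/FGF proliferation medium at 37C and pH 7.2-7.6.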

Test [8] can be described thus: CCTE_Mundy_HCI_Cortical_Synap_Neur_Matur_NeuriteSpotCountPerNeuriteLength: CCTE's Synaptogenesis and Neurite Maturation Assay in rat cortical cells for Neurite Spot Count per Neurite Length, Mundy Lab (AID 2284210). Put shortly: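 Synaptophysin spots per unit neurite length, measured by automated imaging of MAP2/synaptophysin/Hoechst-stained neurons. Cultures from rat cortex received chemical at DIV 7 with media change through DIV 12; glial growth arrested by AraC at DIV 5; DMSO baseline.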

Test [9] is described as follows: CCTE_Mundy_HCI_Cortical_Synap_Neur_Matur_BPCount: CCTE's Synaptogenesis and Neurite Maturation Assay in rat cortical cells for Branch Point Count, Mundy Lab (AID 2284211). A digest of the protocol: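 HCI read-out of branch points from MAP2/synaptophysin/Hoechst immunofluorescence; rat cortical cultures, AraC DIV 5, dosing DIV 7, fixed DIV 12; fit in positive direction vs DMSO baseline.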

A short description of test [10]: CCTE_Mundy_HCI_Cortical_NOG_NeuriteLength: CCTE's Neurite Outgrowth Assay in rat cortical cells for Neurite Length, Mundy Lab (AID 2284213).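 As to AC50: neurites imaged about 48 to 50 h after chemical exposure began.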 Put shortly: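 First, rat primary cortical cells were plated and, 2 h later, given test chemical as a 1/10 dilution. Finally, βIII-tubulin immunostaining enabled automated imaging of neurite length.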
Test [11] is described as follows: CCTE_Mundy_HCI_Cortical_Synap_Neur_Matur_NeuriteLength: CCTE's Synaptogenesis and Neurite Maturation Assay in rat cortical cells for Neurite Length, Mundy Lab (AID 2284214). A digest of the protocol: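 Neurite length quantified by automated high-content imaging of MAP2, synaptophysin and Hoechst staining. Rat cortical cells received chemical from DIV 7 to DIV 12 […], glial growth arrested by AraC at DIV 5; DMSO baseline.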

Test [12] in a line: CCTE_Mundy_HCI_Cortical_Synap_Neur_Matur_NeuriteSpotCountPerNeuron: CCTE's Synaptogenesis and Neurite Maturation Assay in rat cortical cells for Neurite Spot Count per Neuron Count, Mundy Lab (AID 2284215). A digest of the protocol: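 Rat cortical primary cultures; AraC DIV 5 to arrest glia; dosing + media change DIV 7; fixed DIV 12. Anti-MAP2/anti-synaptophysin, Hoechst nuclei; HCI puncta count per neuron, positive fitting direction vs DMSO.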

Test [13] in a line: CCTE_Mundy_HCI_Cortical_Synap_Neur_Matur_SynapseCount: CCTE's Synaptogenesis and Neurite Maturation Assay in rat cortical cells for Synapse Count, Mundy Lab (AID 2284218). Put shortly:
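High-content imaging of synaptophysin puncta per MAP2-positive neuron (Hoechst nuclei) in rat cortical cells exposed DIV 7–12 after glial arrest with AraC at DIV 5; decrease relative to DMSO scored.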

A short description of test [14]: CCTE_Mundy_HCI_Cortical_Synap_Neur_Matur_NeuriteCount: CCTE's Synaptogenesis and Neurite Maturation Assay in rat cortical cells for Neurite Count, Mundy Lab (AID 2284222).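 As to outcome: exposure from day 7 to day 12 in vitro with readout at day 12.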 Put shortly:
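Rat cortical neurons, 96-well; AraC DIV 5; chemical + media change DIV 7; end DIV 12. Fix PFA/Hoechst, anti-MAP2 + anti-synaptophysin IF. HCI neurite count vs DMSO baseline.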

Test [15] is described as follows: CCTE_Shafer_MEA_acute_LDH: CCTE's Lactate Dehydrogenase Assay for Cytotoxicity in the Neural Acute Assay, Shafer Lab (AID 2284086; active = hit-call score of the fitted dose curve at least 0.9, where 1 is the maximum;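 also: active means LDH release rises above DMSO vehicle level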). A digest of the protocol: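 LDH released during 40 min compound exposure of primary rat cortical cultures, quantified by absorbance at 490 nm in collected medium. Fitting direction positive versus DMSO vehicle.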
Test [16] is described as follows: UKN4_HCS_LUHMES_neurite_outgrowth: University of Konstanz (UKN) Leist Lab Neurite Outgrowth Assay in human LUHMES cells (UKN4) (AID 2284206). The conditions noted are these: actives raise or lower the signal. Put shortly:
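After 24 h compound treatment beginning shortly after replating of 2-day-differentiated LUHMES cells, calcein-AM and H-33342 live staining allowed high-content imaging of neurite area and viability. Fitted bidirectionally against DMSO.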

Test [17] is described as follows: TAMU_PeakParms_SingleDonor1434_Chronotropy: Texas A&M University (TAMU) 1.5-hr Human Induced Pluripotent Stem Cell (iPSC)-derived Cardiomyocytes Calcium (Ca+2) Flux Assay for Cardiotoxicity: Chronotropy (changes in peak frequency) (AID 2284217). The conditions noted are these: actives raise or lower the signal. A digest of the protocol:
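Beat rate, as mean Ca2+-flux peak frequency, was read from donor 1434 iPSC cardiomyocytes 90 min after exposure to 0.2–100 uM test chemical (0.5% DMSO). Wells that stopped beating were excluded; EC05 from bidirectional DMSO-referenced fitting.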

Test [18] can be described thus: CCTE_Mundy_HCI_hN2_NOG_NeuriteCount: CCTE's Neurite Outgrowth Assay in human hN2 cells for Neurite Count, Mundy Lab (AID 2284219; active = hit-call score of the fitted dose curve at least 0.9, where 1 is the maximum). A digest of the protocol:
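In this morphology assay, hNP1-derived neurons received test chemical 2 h post-plating and were fixed two days later in warm paraformaldehyde/sucrose containing Hoechst 33342. Neurites, labelled by rabbit anti-βIII-tubulin (1:800) and Alexa Fluor-488 (1:500), were counted automatically.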

A short description of test [19]: CCTE_Mundy_HCI_hN2_NOG_NeuriteLength: CCTE's Neurite Outgrowth Assay in human hN2 cells for Neurite Length, Mundy Lab (AID 2284220; active = hit-call score of the fitted dose curve at least 0.9, where 1 is the maximum). Put shortly:
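Plate hNP1-derived neurons, then add chemical 2 h later as a 1/10 dilution. Stain with anti-βIII-tubulin then Alexa Fluor-488 secondary, and image automatically to measure neurite length.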

The nature of test [20]: CCTE_Mundy_HCI_hN2_NOG_NeuronCount: CCTE's Neurite Outgrowth Assay in human hN2 cells for Neuron Count, Mundy Lab (AID 2284221; active = hit-call score of the fitted dose curve at least 0.9, where 1 is the maximum). Put shortly: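 Read-out is the number of betaIII-tubulin-positive neurons imaged by automated high-content analysis, with DMSO as negative control.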

Values joined by “and” are separate entries in the source; they are usually repeats but may differ in a detail not shown here. Equal entries are not always repeated. Inconclusive results are not listed. More than one record can exist for a structure, and the calls need not agree. Active and inactive are the calls of the source. The calls were made as follows, unless noted: active = hit-call score of the fitted dose curve at least 0.9, where 1 is the maximum; inactive = score below 0.9.

A word on the AC50: it is the concentration at which the activity in the assay is half-maximal.

As to `CCCCOC(=O)c1ccccc1C(=O)OCCCC`, the compound was classed as inactive in test [1], in test [2], in test [3], in test [4], in test [5] and in [6]. Besides, the compound was called inactive in test [7] and in test [10]. Further, the AC50 in [8] was 84.1 µM (active); in [9], 50 µM (active); in test [11] it was 64.7 µM (active); in [12], 50 µM (active); in [13] it was 50 µM (active); in [14] it was 85.8 µM (active).
For the compound `CCNc1nc(Cl)nc(NC(C)C)n1`, the call in [2] and in [3] was inactive.
With `C=CCC1=C(C)C(OC(=O)C2C(C=C(C)C)C2(C)C)CC1=O` (stereo not drawn), the AC50 is 22.8 µM (active) in test [1], 917 nM (active) in test [2], 4.1 µM (active) in test [3] and 9.08 µM (active) in [16]. The call in test [1], in [15], in test [2], in [3], in [8] and in test [9] was inactive. Further, the call in test [10], in [11], in test [12], in test [13] and in [14] was inactive.
Consider `CCCCC(CC)COC(=O)c1ccccc1C(=O)OCC(CC)CCCC` (stereo not drawn), for which the AC50 was 12.4 µM (active) in [1]; 1.59 µM (active) and 2.77 µM (active) in [2]; 5.5 µM (active) and 7.56 µM (active) in [3]; 8.06 µM (active) and 7.58 µM (active) in [8]; 3.03 µM (active) in [9]; 8.99 µM (active) and 15 µM (active) in test [10]. For the same compound, the concentration at half-maximal activity (AC50) in [11] was 3.85 µM (active) and 4.26 µM (active); in [12], 5.47 µM (active) and 3.59 µM (active); in test [17], 50 µM (active); in test [13], 6.28 µM (active) and 4 µM (active); in [14] it was 4.84 µM (active). In addition, the result in test [1], in test [2], in [3], in test [4], in test [5] and in test [6] was inactive. Further, the call in test [7], in test [18], in test [19] and in [20] was inactive.
For `CC(C)Oc1cc(-n2nc(C(C)(C)C)oc2=O)c(Cl)cc1Cl`, the outcome in test [15] was inactive.
`Cc1ccc(-c2c(Cl)nc(C#N)n2S(=O)(=O)N(C)C)cc1`: the AC50 in test [1] was 50 µM (active); in test [2], 15200 nM (active); in test [3], 27.9 µM (active); in [5], 74.2 µM (active); in test [6], 74.1 µM (active); in test [7], 83 µM (active). Also, the AC50 in test [8] was 73.3 µM (active); in [9] it was 71.1 µM (active); in test [10], 85.3 µM (active); in test [11] it was 85.7 µM (active); in [12] it was 70.3 µM (active); in [13], 74.3 µM (active). Further, in test [14], the concentration at half-maximal activity (AC50) is 80.2 µM (active). Further, the compound was called inactive in test [15] and in test [4].

The values above are taken from PubChem BioAssay (EPA / NIEHS).
